Rows were chosen to be rich in hits. Some 6.7% of all compounds tested hit in one or more screens of this group.
MCF10A rerep = DNA re-replication induction in MCF 10a cells; MCF 10A DNA re-replication, Hoechst nuclear intensity, 48 h; Potency, µM (doses to about 46.1 µM), hits mostly activators; hit rate 2.9% among 350,000; AID 624296; also: nearly all actives have a fitted effect of over 50% in size
SW480 rerep = induces DNA re-replication in SW480 colon adenocarcinoma cells. SW480 DNA re-replication, Hoechst DNA content imaging, 48 h. hit rate 1.8% among 340,000. Potency, µM (doses to about 46.1 µM), hits mostly activators; also: nearly all actives have a fitted effect of over 55% in size
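Compounds, transferred as 23 nL by pin tool, were incubated with cells for 48 hr; DNA content per nucleus was then quantified by Hoechst staining and fluorescence plate imaging.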
PINK1 modulator = modulators of PINK1 expression; PINK1 immunofluorescence, high-content cytometry, 24 h; Potency, µM (titrated, usually from 76.6 µM), most hits filed as activators; hit rate 0.2% among 410,000; active = well fitted activation curve with a large enough effect; inconclusive = small, poorly fitted or top-dose-only effect; cell line not stated here; also: nearly all actives have a fitted effect of over 65% in size
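Measures PINK1 amount and localization on or inside mitochondria by immunofluorescence. Stable cells get compounds at 5 concentrations for 24 hours before fixation and staining; CCCP controls included.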
KB-3-1 tox = kills parental KB-3-1 adenocarcinoma cells | KB-3-1 viability, CellTiter-Glo ATP luminescence, 72 h | Potency, µM (series often up to 46.1 µM), hits mostly cytotoxic | hit rate 1.4% among 400,000 | AID 1347075; also: nearly all actives have a fitted effect of over 60% in size
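Screening of KB-3-1 cells (DMEM, 10% FBS, phenol-red free) ran from lowest to highest compound concentration; after 72 h at 37 °C viability was read luminescently and curves fitted.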
KB-V1 MDR tox = kills drug-selected multidrug resistant KB-V1 cells; KB-V1 MDR cells viability, CellTiter-Glo, 72 h; Potency, µM (top dose mostly 46.1 µM), usual class: cytotoxic; hit rate 3.4% among 400,000; AID 1347076; also: nearly all actives have a fitted effect of over 60% in size
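Cells of the MDR subline KB-V1 are plated, dosed with compound at multiple concentrations, and incubated 72 h at 37 degrees C; CellTiter-Glo is then added and luminescence read after 10 min.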
A number is an active result; – = inactive; ? = inconclusive; · = no result given; ! = not active in a repeat; [ ] = dose if it differs, or a comment. Unless noted, calls follow the shape of the dose curve; as a rule, active = well fitted curve in the direction sought with a large enough effect; inconclusive = small, poorly fitted or top-dose-only effect, or another doubt; inactive = no such curve, though single readings can be large; an effect the other way counts as inactive or inconclusive.

SMILES	MCF10A rerep	SW480 rerep	PINK1 modulator	KB-3-1 tox	KB-V1 MDR tox
CCCCSc1cnn(-c2ccccc2)c(=O)c1SCCCC	?	?	–	18.4µM	18.4µM
Cn1c(/N=C/c2ccc3c(c2)OCO3)nc2ccccc21	–	–	–	–	–
O=C(NC(=S)Nc1cccc(Cl)c1N1CCCCC1)c1ccco1	?	18µM	–	–	–
CCc1noc(C)c1C(=O)N1CC(C)SC1=Nc1ccc(Cl)cc1 (configuration not stated)	–	–	–	–	16µM
S=C(Nc1ccccc1)Nc1nc2ccccc2n1CCOc1ccccc1	?	?	–	–	15µM
Cc1cccc(Cn2c(SCc3ccc(C(=O)NCCc4ccccc4)cc3)nc3ccncc32)c1	·	·	–	?	–
CC1(C)CC(=O)C2=C(C1)OC(N)=C(C#N)C2C1CC=CCC1 (configuration not stated)	–	–	–	–	16µM
N#Cc1cccc(-c2nc3cnc(N4CCOCC4)nc3n(C3CC3)c2=O)c1	·	·	–	·	·
COc1cc(/C=C2\SC(N3CCc4ccccc4C3)=NC2=O)cc(OC)c1OC	?	–	–	?	2.3µM
CCCCn1c(NC(=O)c2ccccc2)nc2ccccc21	?	–	·	–	?
Cc1ccc(S(=O)(=O)N2C[C@H]3C(=O)C[C@@H](c4ccccc4)N(S(=O)(=O)c4ccccc4C)[C@H]3C[C@H]2c2ccccc2)cc1	·	·	–	–	–
CCCc1cc(C(=O)NNC(=S)Nc2cccc(C)c2)cs1	–	–	–	–	15µM
CC1CCCC(NC(=O)/C=C/c2c(F)cccc2Cl)C1C (configuration not stated)	–	–	–	–	–
CC(C)(C)NS(=O)(=O)c1cccc(S(=O)(=O)c2cccc(S(=O)(=O)NC(C)(C)C)c2)c1	–	?	–	–	15µM
CCCCn1c(=O)[nH]c(=O)c2c1nc(-c1ccc(-c3ccc(F)cc3)o1)n2C	10.3µM	?	–	–	–
COc1cc(Cn2c3ccc(NC(=O)CCc4ccccc4)cc3c(=O)n2C)ccc1F	·	·	–	9.2µM	5.8µM
Cc1c(C(=O)Nc2cccc([N+](=O)[O-])c2)csc1-c1ccccc1	?	–	?	–	8.2µM
COc1ccc(/C=C/C(=O)c2cc(F)ccc2OC(=O)c2ccccc2OC)cc1OC	13µM	?	–	5.17µM	3.26µM
CCOc1ccc(NCc2cccn2-c2nnc(N3CCC(C(=O)NCc4ccccc4Cl)CC3)s2)cc1	·	·	–	·	·
COC(=O)c1cn(C(=O)c2cc(C)cc(C)c2)c2ccccc12	–	–	–	–	–
COc1ccc(-c2cc(C(=O)Nc3c(C)nn(Cc4ccccc4Cl)c3C)no2)cc1	10µM	–	?	–	–
COc1cc(/C=N/Nc2nncn2/N=C/c2ccc(O)c(OC)c2)ccc1O	–	–	–	–	23.1µM
CC(O)C1CCC2C3CCC4CC(O)CCC4(C)C3C(=O)CC12C (configuration not stated)	–	–	–	–	–
COc1ccc(C(=O)Nn2c(SCC(=O)NC3CCCCC3)nc3ccccc3c2=O)cc1	–	–	–	–	18.4µM
O=C(CCSc1ccccc1)Nc1nc2c(s1)CCCC2	?	–	–	–	26µM
SMILES	MCF10A rerep	SW480 rerep	PINK1 modulator	KB-3-1 tox	KB-V1 MDR tox
CC1CC(=O)N(CC(=O)Nc2ccc(F)cc2F)c2ccccc2S1 (configuration not stated)	·	·	–	–	?
O=C(CCCn1c(=S)[nH]c2ccc(Br)cc2c1=O)N1CCN(c2ccccn2)CC1	?	?	–	–	2.9µM
COc1cc(C(=O)Nc2ccccc2C2COC(=O)C2=N)cc(OC)c1OC (configuration not stated)	–	–	–	–	11.6µM
COC(=O)c1ccccc1NC(=O)COC(=O)c1ccc(C)c(NC(=O)c2ccco2)c1	–	?	–	–	3.7µM
N#Cc1cccc(NC(=O)N2CC[C@@]3(CCCN(C(=O)c4csnn4)C3)C2)c1	·	·	–	·	·
COc1ccc(NC(=O)CN2C(=O)C(C)Oc3ccccc32)c(OC)c1 (configuration not stated)	–	–	–	–	16.4µM
CCOC(=O)c1c(-c2ccccc2)csc1NC(=O)c1ccc(S(=O)(=O)N2CCOCC2)cc1	12µM	?	–	–	–
CN(C)CCNC(=O)c1ccc2c(c1)N(Cc1c(F)cccc1Cl)C(=O)c1ccccc1S2	·	·	–	–	?
CCCCN(C)c1nc(-c2ccco2)c2c(c1C#N)CC(C)(C)OC2	?	16µM	–	–	–
CS(=O)(=O)N1CCC(C(=O)N2CCc3ccccc3C2)CC1	–	–	–	–	–
CC(=O)Nc1cc(C(=O)NCc2ccccc2Cl)ccc1Sc1ccc(F)cc1	·	·	–	·	·
CC(=O)Nc1cc(-c2nc3ccccc3s2)ccc1C	·	·	–	–	–
COc1c(F)cc2[nH]c3c(c2c1F)CCNC3=O	–	–[9.22 µM]	–	–	?
C/C(=N\NC(=O)C1(C)CC1(Br)Br)c1ccc(NC(=O)c2ccc(C)o2)cc1 (configuration not stated)	?	–	–	?	20.6µM
Cc1ccc(S(=O)(=O)N2CCC(c3nnc(-c4cccc(C)c4)o3)CC2)cc1	·	·	–	–	?
O=C(Nc1ccc(NC(=O)c2ccco2)c(Cl)c1)c1ccccc1	–	–	–	–	–
CC(C)(C)n1nnnc1C(c1cccnc1)N(Cc1ccccc1)Cc1cccs1 (configuration not stated)	?	–	–	?	20.6µM
CCOC(=O)c1ccc(NC(=O)Cn2nc(SC)c(S(=O)(=O)c3ccc(Cl)cc3)c2N)cc1	·	·	18µM	?	?
O=C(c1ccc(N2CCN(C(=O)c3ccc(F)c(F)c3)CC2)cc1)c1cccc(F)c1	?	–	–	?	?
Cc1cc(C)cc(NC(=O)CSc2nc3c(c(=O)[nH]2)CN(Cc2ccc(F)cc2)CC3)c1	–	–	–	–	21µM!
NC(N)=N/N=C/c1cc([N+](=O)[O-])ccc1O	–	·	–	–	–
O=C(CCSCc1cccc(Cl)c1)NCc1ccc(F)cc1Cl	·	·	–	·	·
CCOC(=O)C1C(=O)NC(c2ccccc2)=NC1c1ccc(F)cc1 (configuration not stated)	–	–	–	–	–
Cc1ccc(NC(=O)CSc2nnc(Cc3csc(C)n3)o2)cc1	–	–	–	–	–
CCOc1ccc(NC(=O)c2cn(C)c(=O)c3cc(OC)c(OC)cc23)cc1	·	·	–	–	?
Cn1c(=O)c(=O)n(C)c2cc(N3CCCCC3)c(NS(=O)(=O)c3ccc(Br)cc3)cc21	–	7.3µM	–	–	–
COc1cccc(-c2nn(-c3ccc(C)cc3)cc2C(=O)N(C)CC(=O)Nc2cccc(F)c2)c1	?	–	–	?	–

Assay outcomes deposited in PubChem BioAssay by National Center for Advancing Translational Sciences (NCATS).
